Assay [1] addresses 6-phosphogluconate dehydrogenase, decarboxylating (Homo sapiens) (UniProt P52209). The assay can be described thus: inhibition of human phosphogluconate dehydrogenase – biochemical, recombinant enzyme, NADPH absorbance, primary screen (AID 1159550;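 active means at least 20% inhibition of 6-phosphogluconate dehydrogenase activity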). The settings on record: recombinant 6PGD, NADPH absorbance 341 nm; at 10 µM; stronger effect = higher value.
Assay [2] addresses Mitogen-activated protein kinase 7 (Homo sapiens) (UniProt Q13164). The assay can be described thus: Gal4-ERK5 driven luciferase induction – cell-based, HTS, primary screen (AID 1508626;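 active means luciferase signal above three times the same-plate solvent-only control wells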;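 further: luciferase driven by Gal4-ERK5 fusion binding five Gal4 sites before minimal TATA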). The settings on record: HeLa Gal4-ERK5 transactivation, 18 h, at 5 µM, stronger effect = higher value.
The nature of assay [3]: antimalarial activity against Dd2 strain (AID 2302;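 active means growth inhibition above 50% at the single 2 µM test dose, taken to imply half-maximal potency below 2 µM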;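 further: 0% = DMSO untreated growth and 100% = chloroquine plus artemisinin killed control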). The settings on record: P. falciparum Dd2 in RBCs, LDH growth readout, 72 h; at 2 µM; stronger effect = higher value.
Assay [4] in a line: human hepatoma cell viability loss – ATP luminescence, cytotoxicity control for P. falciparum antimalarial project, primary screen (AID 2303;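 active means inhibition above 50%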;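 further: 0% = DMSO wells and 100% = digitonin-killed cells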). Particulars: HepG2 viability, 24-48 h, at 10 µM, stronger effect = higher value.
Assay [5] addresses L-lactate dehydrogenase (Plasmodium falciparum (isolate CDC / Honduras)) (UniProt Q27743). In words: PfLDH activity inhibition – cell lysate, 3D7 strain, counter-screen for P. falciparum growth inhibition project (AID 2304).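 Further: 0% = vehicle and 100% = reference inhibitor.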 Particulars: P. falciparum 3D7 crude extract, LDH APAD/NBT absorbance; at 2 µM; stronger effect = higher value.
Assay [6] in a line: inhibition of 3D7 malaria parasite growth – strain 3D7 (AID 2306).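 Further: 0% = DMSO wells and 100% = chloroquine plus artemisinin control wells.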 The settings on record: P. falciparum 3D7 erythrocytic growth, LDH absorbance, 72 h; at 2 µM; stronger effect = higher value.
For assay [7], the target named is Calcium-dependent protein kinase 1 (Plasmodium falciparum (isolate 3D7)) (UniProt P62344). In words: PfCDPK1 kinase inhibitors, biochemical, TCAMS library (AID 1159585; cut-off not given, nearly all actives have IC50 up to about 0.98 µM;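 further: inhibitors leave more ATP so luminescence rises with inhibition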). The settings on record: recombinant PfCDPK1, Kinase-Glo ATP depletion luminescence. For orientation: Kinase-Glo reads ATP consumption through a luciferase reaction.
Chain of Calcium-dependent protein kinase 1 (Plasmodium falciparum (isolate 3D7)) (P62344 whole entry, looked up): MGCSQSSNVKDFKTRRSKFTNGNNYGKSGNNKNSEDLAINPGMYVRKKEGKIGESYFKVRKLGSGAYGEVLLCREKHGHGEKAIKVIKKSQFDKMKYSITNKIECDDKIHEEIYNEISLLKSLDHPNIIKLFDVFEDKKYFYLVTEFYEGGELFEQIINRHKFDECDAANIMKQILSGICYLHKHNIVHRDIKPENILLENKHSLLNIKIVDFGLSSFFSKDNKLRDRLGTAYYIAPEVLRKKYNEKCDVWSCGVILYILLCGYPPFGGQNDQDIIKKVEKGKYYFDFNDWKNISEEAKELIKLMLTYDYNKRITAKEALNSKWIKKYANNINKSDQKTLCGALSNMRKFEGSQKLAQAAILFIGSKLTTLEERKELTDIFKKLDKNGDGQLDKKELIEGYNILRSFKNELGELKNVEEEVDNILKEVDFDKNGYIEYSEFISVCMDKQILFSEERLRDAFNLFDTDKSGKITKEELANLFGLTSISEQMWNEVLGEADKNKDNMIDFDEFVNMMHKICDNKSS
For assay [8], the target named is Plasmodium falciparum protein kinase 6 (PK6, PF3D7_1337100) (UniProt Q8IDW1). In words: PfPK6 kinase inhibitors, biochemical, TCAMS library (AID 1159586). Particulars: recombinant PfPK6, Kinase-Glo ATP depletion luminescence.
Chain of Plasmodium falciparum protein kinase 6 (PK6, PF3D7_1337100) (Q8IDW1 1-305): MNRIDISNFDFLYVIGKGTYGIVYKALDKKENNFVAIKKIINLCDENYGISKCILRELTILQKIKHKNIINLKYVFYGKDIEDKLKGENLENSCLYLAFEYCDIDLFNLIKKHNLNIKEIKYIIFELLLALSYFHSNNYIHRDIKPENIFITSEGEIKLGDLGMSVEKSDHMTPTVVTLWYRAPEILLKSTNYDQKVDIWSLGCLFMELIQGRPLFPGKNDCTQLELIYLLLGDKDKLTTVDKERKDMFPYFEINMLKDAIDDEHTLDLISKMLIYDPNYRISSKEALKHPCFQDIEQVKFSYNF
For assay [9], the target named is Protein kinase 7 (PK7), Plasmodium falciparum 3D7 (PF3D7_0213400) (UniProt Q7YTF7). In words: inhibition of Plasmodium PK7 catalytic activity – biochemical, TCAMS antimalarial set, Kinase-Glo luminescence (AID 1159587). The settings on record: recombinant PfPK7, Kinase-Glo ATP depletion luminescence.
Chain of Protein kinase 7 (PK7), Plasmodium falciparum 3D7 (PF3D7_0213400) (Q7YTF7 1-343): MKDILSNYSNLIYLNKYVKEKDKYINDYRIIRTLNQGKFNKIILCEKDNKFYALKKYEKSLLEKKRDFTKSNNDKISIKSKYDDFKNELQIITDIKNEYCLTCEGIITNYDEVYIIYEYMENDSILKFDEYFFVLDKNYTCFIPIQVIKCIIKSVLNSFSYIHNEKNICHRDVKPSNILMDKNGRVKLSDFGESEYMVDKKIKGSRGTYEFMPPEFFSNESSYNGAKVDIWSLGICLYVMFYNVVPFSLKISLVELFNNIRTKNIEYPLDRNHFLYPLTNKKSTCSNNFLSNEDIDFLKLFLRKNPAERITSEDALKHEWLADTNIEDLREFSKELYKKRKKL
The target of assay [10] is Calcium-dependent protein kinase 4 (Plasmodium falciparum (isolate 3D7)) (UniProt Q8IBS5). The assay can be described thus: PfCDPK4 kinase inhibitors, biochemical, TCAMS library (AID 1159588; cut-off not given, nearly all actives have IC50 up to about 0.91 µM). Particulars: recombinant PfCDPK4, Kinase-Glo ATP depletion luminescence.
Chain of Calcium-dependent protein kinase 4 (Plasmodium falciparum (isolate 3D7)) (Q8IBS5 whole entry, looked up): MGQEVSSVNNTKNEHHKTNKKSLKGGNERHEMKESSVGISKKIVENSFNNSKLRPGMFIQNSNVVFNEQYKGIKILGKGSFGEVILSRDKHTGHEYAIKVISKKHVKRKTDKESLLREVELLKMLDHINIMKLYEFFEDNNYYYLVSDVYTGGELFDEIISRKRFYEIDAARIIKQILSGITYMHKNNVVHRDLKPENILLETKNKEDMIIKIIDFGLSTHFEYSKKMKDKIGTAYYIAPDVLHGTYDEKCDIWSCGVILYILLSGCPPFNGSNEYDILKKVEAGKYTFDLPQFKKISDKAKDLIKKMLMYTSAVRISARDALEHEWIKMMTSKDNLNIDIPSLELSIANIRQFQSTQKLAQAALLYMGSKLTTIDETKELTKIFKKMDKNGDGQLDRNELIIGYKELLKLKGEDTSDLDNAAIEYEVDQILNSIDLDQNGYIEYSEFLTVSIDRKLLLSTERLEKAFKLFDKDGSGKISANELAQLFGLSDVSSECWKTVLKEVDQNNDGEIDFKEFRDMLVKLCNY
A short description of assay [11]: compounds altering circadian rhythm period length – cell-based, LOPAC library, luminescence reporter (AID 2774).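 Further: values are relative to mean of DMSO wells on each plate.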 Particulars: circadian reporter cells, at 7 µM, actives lie on both sides.
The subject of assay [12] is Aerobactin synthetase IucA (Klebsiella pneumoniae). In words: inhibition of K. pneumoniae IucA enzyme – biochemical, Tocris library, absorbance (AID 1345561).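 Further: 100% = enzyme without compound and 0% = no enzyme.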 The settings on record: purified IucA enzyme assay, absorbance (OD) read-out; stronger effect = lower value;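 tested at 8 µM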.
Assay [13] can be described thus: viability loss with induced miR-34 in A549 – imaging, A549 dox-inducible miR-34, nuclei and caspase counts, primary screen (AID 1347080;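 active means compounds whose cell count with miR-34 switched on is under 0.7 times the count with it off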). The settings on record: A549 miR-34 inducible, Hoechst nuclei count, 48 h.
The nature of assay [14]: galactose survival enhancers in mitochondrial complex I cybrids – cell-based, galactose medium, ATP luminescence, primary screen (AID 1645843;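 active means z-score of at least 1.8 in each of two replicates, scored against plate mean and spread of sample wells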;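 further: positive z means more ATP and so rescue of galactose-driven cybrid death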). Particulars: complex I mutant cybrid cells, 72 h, stronger effect = higher value.
A short description of assay [15]: compounds altering viability of human ES cells (AID 493140).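 Further: cells exposed to compounds for four days before counting.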 Particulars: human embryonic stem cell survival screen; stronger effect = higher value.
A short description of assay [16]: blockers of MitoPT in mitochondria (AID 1580). Particulars: isolated mitochondria, permeability transition inhibition.
The nature of assay [17]: blockers of polyQ-driven CASP3 activation – cell-based (AID 1583). Particulars: polyglutamine-induced caspase-3 activation, cell assay; stronger effect = higher value;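 tested at 10 µM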.
Assay [18] can be described thus: yeast 75Q aggregation reduction – 75Q-TubU reporter (AID 1593). The settings on record: Yeast 75Q polyglutamine aggregation reporter.
Assay [19] can be described thus: restoration of touch response, mutant HTT neurons – whole organism, C. elegans mechanosensory neurons, N-terminal huntingtin (AID 1599). The settings on record: C. elegans polyQ-huntingtin mechanosensory neurons, stronger effect = higher value.
Assay [20] is described as follows: blockers of cytochrome c efflux from mitochondria – biochemical, purified mitochondria (AID 1603).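 Further: mouse liver mitochondria challenged with calcium chloride; signal normalized to the plate average as 100%.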 Particulars: stronger effect = lower value.
Assay [21] in a line: polyglutamine aggregate formation blockers (AID 1604). Particulars: polyglutamine-induced protein aggregation inhibition assay; stronger effect = higher value; tested at 2.5 µM.
Assay [22] can be described thus: rescue of PC12 cells from polyQ htt toxicity – LDH release (AID 1610). Particulars: PC12 mutant huntingtin toxicity, final LDH at 4 uM, stronger effect = lower value. In general terms: LDH leaks from cells whose membrane has failed.
A short description of assay [23]: glutamate transport activators, MN-1 cells, MN-1 cell line (AID 1612).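 Further: tested at 1 µM final; 0% = mean of DMSO vehicle wells on each plate; positive means more glutamate uptake than control and negative means less.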 Particulars: MN-1 motor neuron cells, stronger effect = higher value.
A short description of assay [24]: 75Q-TubH aggregate inhibition, S. cerevisiae, yeast (AID 1616). Particulars: S. cerevisiae 75Q-TubH polyglutamine aggregation suppression; stronger effect = higher value.

The term inhibition denotes the drop in the measured response relative to a control, in per cent. A word on the remaining activity: it is the signal under treatment as a percentage of the control signal. A word on the EC50: it is the concentration giving half of the maximal effect.

Inconclusive results are not listed. For some of these results: Results with a measured potency or affinity are listed apart. The source made the active and inactive calls. Unless noted, how the calls were made is not given here.

Chain of Mitogen-activated protein kinase 7 (Homo sapiens) (Q13164 whole entry, looked up, the tested form may be a part): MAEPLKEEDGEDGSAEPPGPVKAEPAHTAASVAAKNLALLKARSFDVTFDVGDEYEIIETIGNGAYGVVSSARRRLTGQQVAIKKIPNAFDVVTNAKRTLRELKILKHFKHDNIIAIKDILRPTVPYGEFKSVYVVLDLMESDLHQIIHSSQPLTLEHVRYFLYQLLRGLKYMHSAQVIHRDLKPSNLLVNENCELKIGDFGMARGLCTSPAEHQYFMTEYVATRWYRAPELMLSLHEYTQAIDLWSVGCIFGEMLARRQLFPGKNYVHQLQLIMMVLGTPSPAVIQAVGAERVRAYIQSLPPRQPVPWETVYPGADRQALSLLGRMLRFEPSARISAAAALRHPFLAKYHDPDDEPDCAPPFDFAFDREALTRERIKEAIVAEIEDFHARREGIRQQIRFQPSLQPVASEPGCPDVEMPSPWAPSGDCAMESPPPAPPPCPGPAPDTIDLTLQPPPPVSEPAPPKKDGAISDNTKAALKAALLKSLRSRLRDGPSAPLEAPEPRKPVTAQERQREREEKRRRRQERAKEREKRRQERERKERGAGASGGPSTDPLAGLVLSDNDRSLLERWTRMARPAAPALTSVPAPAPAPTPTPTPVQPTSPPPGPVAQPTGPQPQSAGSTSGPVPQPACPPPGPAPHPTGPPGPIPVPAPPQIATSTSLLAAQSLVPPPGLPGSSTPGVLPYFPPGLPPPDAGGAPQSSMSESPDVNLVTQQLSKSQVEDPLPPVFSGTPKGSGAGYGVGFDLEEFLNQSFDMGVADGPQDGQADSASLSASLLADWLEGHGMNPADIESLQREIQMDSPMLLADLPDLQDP
Chain of 6-phosphogluconate dehydrogenase, decarboxylating (Homo sapiens) (P52209 whole entry, looked up, the tested form may be a part): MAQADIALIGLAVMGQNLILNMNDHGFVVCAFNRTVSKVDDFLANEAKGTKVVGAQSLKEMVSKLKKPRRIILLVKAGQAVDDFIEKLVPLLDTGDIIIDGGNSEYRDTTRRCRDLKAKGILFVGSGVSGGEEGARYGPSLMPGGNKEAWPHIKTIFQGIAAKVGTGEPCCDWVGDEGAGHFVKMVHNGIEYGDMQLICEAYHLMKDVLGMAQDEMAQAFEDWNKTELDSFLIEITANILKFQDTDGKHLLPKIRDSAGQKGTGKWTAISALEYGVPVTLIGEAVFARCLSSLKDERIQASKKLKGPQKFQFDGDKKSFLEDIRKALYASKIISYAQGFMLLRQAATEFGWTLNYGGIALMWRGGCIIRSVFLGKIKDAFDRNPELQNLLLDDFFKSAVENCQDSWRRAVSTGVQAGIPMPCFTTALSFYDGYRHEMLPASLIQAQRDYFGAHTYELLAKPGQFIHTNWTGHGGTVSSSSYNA
Chain of L-lactate dehydrogenase (Plasmodium falciparum (isolate CDC / Honduras)) (Q27743 whole entry, looked up): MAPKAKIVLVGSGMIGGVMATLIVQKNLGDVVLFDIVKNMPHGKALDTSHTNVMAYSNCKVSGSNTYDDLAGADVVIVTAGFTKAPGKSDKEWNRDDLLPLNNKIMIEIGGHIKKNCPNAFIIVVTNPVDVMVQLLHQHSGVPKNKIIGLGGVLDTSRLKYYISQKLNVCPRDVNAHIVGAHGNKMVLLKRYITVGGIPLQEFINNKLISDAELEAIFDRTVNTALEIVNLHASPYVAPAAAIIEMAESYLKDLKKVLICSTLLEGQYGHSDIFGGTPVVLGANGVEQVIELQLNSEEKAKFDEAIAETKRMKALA

In the case of `O=C(O)CNCP(=O)(O)O`, the inhibition in assay [1] was 3.86% (inactive). Further, in [2], the luciferase signal was 40 AU (inactive).

Regarding `CC(Cc1ccc(NC(=O)[C@H](C)NCCc2cccc(Cl)c2)cc1)NCCc1cccc(Cl)c1` (some centres undefined), the values for the growth inhibition in [3] and in [6] were 54% (active) and 100% (active), respectively. The figures for the inhibition in [4] and in assay [5] were 99% (active) and 2% (inactive), respectively. For the same compound, the result in assay [7], in assay [8], in assay [9] and in [10] was inactive.

Take `CC[C@@H](C)C(=O)O[C@H]1[C@H](O)[C@H]2[C@@H](CN3C[C@@H](C)CC[C@H]3[C@@]2(C)O)[C@@H]2C[C@]34O[C@]5(O)[C@@H](OC(=O)[C@@](C)(O)CC)CC[C@@]3(C)[C@@H]5[C@@H](OC(C)=O)[C@@H](OC(C)=O)[C@H]4[C@@]21O`: in assay [1], the inhibition was -7.64% (inactive). Besides, in assay [2], the luciferase signal was 108 AU (inactive).

`NNCc1cccc(O)c1`: in assay [11], the period change is -0.07 h (inactive). The inhibition in [1] was 15.8% (inactive).

Consider `Cc1c(O)c(O)cc2c1CC=C1[C@@]2(C)CC[C@@]2(C)[C@@H]3C[C@](C)(C(=O)O)CC[C@]3(C)CC[C@]12C`, for which the inhibition in [1] was -26.2% (inactive). In assay [2], the luciferase signal was 128 AU (inactive).

In the case of `CC(=O)O[C@@H]1C[C@H]2C(C)(C)C(=O)C=C[C@]2(C)[C@H]2CC[C@]3(C)C(=CC(=O)O[C@H]3c3ccoc3)[C@@]21C`, the inhibition in [1] is 4.47% (inactive). For the same compound, in [2], the luciferase signal was 44 AU (inactive).

Take `CC(Cc1ccc(OCCCCOc2ccccc2)cc1)NCCC1CCCN1C` (centres undefined): the growth inhibition in [3] is 98% (active); in assay [6], 99% (active). Further, the inhibition in [4] is 100% (active); in assay [5], 3% (inactive). Further, the outcome in [7], in [8], in assay [9] and in [10] was inactive.

In the case of `COC(=O)/C=C/C(=O)N[C@@H]1CC[C@@]2(O)[C@H]3Cc4ccc(O)c5c4[C@@]2(CCN3CC2CC2)[C@H]1O5`, the figures for the growth inhibition in assay [3] and in assay [6] were 66% (active) and 95% (active), respectively. The inhibition was 9% (inactive) in assay [4] and -2% (inactive) in assay [5]. Besides, the result in assay [7], in assay [8], in [9] and in [10] was inactive. Moreover, the remaining activity in [12] was 109% (inactive). Also, the fold change is 0.925 (inactive) in assay [13] (stronger effect = lower value) and 0.877 in assay [13] (measured here: relative caspase fold change +Dox/-Dox). The cell count is 7410 in assay [13] (measured here: total cells with miR-34 induction, stronger effect = lower value) and 8010 in [13] (measured here: total cells without miR-34 induction). The z-score in assay [14] is -0.405 (inactive).

In the case of `Oc1cccc(C2CCCN(Cc3cccc4cc[nH]c34)C2)c1` (centres undefined), the growth inhibition in assay [3] is 82% (active); in [6], 101% (active). Further, the inhibition in assay [4] was 16% (inactive); in assay [5], -2% (inactive). In addition, the result in assay [7], in [8], in assay [9] and in assay [10] was inactive.

On to `CC(N)C(O)c1ccc(O)c(O)c1` (centres undefined), for which the survival in assay [15] was 3.67 (inactive). Besides, the inhibition in assay [1] was -5.53% (inactive).

In the case of `COC[C@]12CN(C=O)C3[C@@H]4C(OC)C1[C@]3(C1CC3(O)C(OC)C(O)C4(OC(C)=O)C1C3OC(=O)c1ccccc1)[C@@H](OC)C[C@H]2O` (some centres undefined), the inhibition in assay [1] is -2.18% (inactive). Moreover, in assay [2], the luciferase signal was 148 AU (inactive).

`CO[C@@H]1C[C@@H](C[C@H]2CC[C@H](C)[C@H]([C@@H](C)C(=O)O)O2)O[C@]2(O[C@](C)([C@H]3CC[C@@](C)(C4O[C@@H](C5O[C@@](O)(CO)[C@H](C)C[C@@H]5C)C[C@@H]4C)O3)C[C@H]2C)[C@@H]1C` (some centres undefined): the EC50 in [16] is 175 nM (active). The inhibition in assay [17] was 49.6%; in assay [1], 10.1% (inactive). In assay [18], the score is 0.17. The same compound came in with a rescue above control in assay [19] of 2.36. Moreover, the cytochrome c release ratio in assay [20] is 0.42. Also, the inhibition of aggregation in [21] is -0.07%. Besides, the normalised LDH release in assay [22] was 0.812. In assay [23], the glutamate uptake change was -43.9%. In assay [24], the aggregation suppression score was determined as 0.0976.

On to `CNC(=O)Oc1cccc2c1OC(C)(C)C2`, for which the inhibition in assay [1] was -14.7% (inactive). The luciferase signal in assay [2] was 44 AU (inactive).
